Test results published in PubChem BioAssay (NCI).
Compounds without any hit were thinned out: in the full panel of roughly 83,000, 20% have a hit.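 Note: values are percent growth. 100 is the growth of untreated cells, values between 100 and 0 indicate rising inhibition; between -100 and 0 indicates cell death.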 Activity calls are given as the source filed them. How the source made its calls: active means growth percent below 10; inactive means the rest.

Test system: MDA-MB-468 breast
Test: NCI-60 one-dose screen, 48 h (100 = growth as untreated, 0 = no growth, -100 = all killed)
Conditions: 10 µM unless noted

SMILES	growth
CC[C@]1(O)C[C@@H]2CN(Cc3c([nH]c4ccccc34)[C@@](C(=O)OC)(c3cc4c(cc3OC)N(C)[C@H]3[C@@](O)(C(=O)OC)[C@H](OC(C)=O)[C@]5(CC)[C@@H]6C[C@@H]6CN6CC[C@]43[C@@H]65)C2)C1	8.25% (active)
CCCCN(CCCC)c1cc(C(=O)CCCCCN)c2ccccc2n1	84.5% (inactive)
CC1=NOC(=O)/C1=C\c1ccc(O)cc1	103% (inactive)
Cn1c(=O)[nH]c2ccccc2c1=O	107% (inactive)
CCCCCCCc1n(Cc2ccc3ccccc3c2)c2ccccc2[n+]1Cc1ccc2ccccc2c1	-69.6% (active)
Cc1c([N+](=O)[O-])cc(C(C)(C)C)cc1[N+](=O)[O-]	90.6% (inactive)
N=C(N)c1ccc(-c2ccc(-c3cc(Cl)cc(Cl)c3)s2)nc1	15.7% (inactive)
COc1cc(C2CC(c3ccc(Cl)cc3)=NN2C=O)ccc1OS(=O)(=O)c1ccc(C)cc1 (stereo not given)	60.6% (inactive)
Cc1cccc(N=Cc2ccccc2O)c1C	103% (inactive)
COc1ccc(-c2nnc(SCC(=O)Nc3ccc(C(=O)/C=C/c4ccccc4)cc3)o2)cc1OC	91.1% (inactive)
O=[N+]([O-])c1ccc(S(=O)(=O)OCCCCOS(=O)(=O)c2ccc([N+](=O)[O-])cc2)cc1	92.2% (inactive)
O=C(Nc1nccs1)c1noc2ccccc12	87.3% (inactive)
Cc1ccc2c(c1)c1nc3cc(C)c(C)cc3nc1n2CCN(C)C	-2.86% (active)
CC(=O)O[C@H]1C(=O)[C@@]2(C)C([C@H](OC(=O)c3ccccc3)[C@]3(O)C[C@H](OC(=O)[C@H](O)[C@@H](NC(=O)c4ccccc4)c4ccccc4)C(C)=C1C3(C)C)[C@]1(OC(C)=O)CO[C@@H]1C[C@@H]2O (stereo not given in full)	-11.7% (active)
CC1(COc2ccc3ncc(C#Cc4cncc(C(=O)Nc5cccc(C(F)(F)F)c5)c4)n3n2)COC1	102% (inactive)
N#Cc1c(NC(=O)c2cccc(C(F)(F)F)c2F)sc2c1CCC(=O)C2	-32% (active)
COC(=O)/C=C1/SC(=Nc2cccc(OC)c2)N(CCc2c[nH]c3ccc(O)cc23)C1=O	49.3% (inactive)
CCn1c2ccc(/C=N/N(C)S(=O)(=O)CCN(C)C)cc2c2cc(/C=N/N(C)S(=O)(=O)CCN(C)C)ccc21	40.4% (inactive)
O=C(Nc1nc2ccc(S(=O)(=O)Nc3ccc(C4(C(F)(F)F)CC4)cc3)cc2[nH]1)c1cnccn1	-12% (active)
COc1cc(CN(CCC(O)N2CCCC2=O)Cc2ccc3c(c2)OCO3)cc(OC)c1OC (stereo not given)	119% (inactive)
Cc1cc(Cl)ccc1Nc1nc(C(F)(F)F)ccc1C(=O)N/N=C/c1ccccc1Cl	6.05% (active)
Cn1cc(-c2cc(N)n3nc(-c4cn(C)c5ccccc45)cc3n2)c2ccccc21	75% (inactive)
COc1cc(-c2ccc[nH]2)[nH]c1/C=C1\N=C(C)C(CC(=O)OCC(C)(C)C)=C1C	-79.2% (active)
CC(C)Cn1c2c(c(=S)[nH]c1=O)CCC2	112% (inactive)
O=C(C1=Cc2cc3ccccc3n2Cc2cnnn21)c1ccc(O)cc1	62.2% (inactive)
